Bioassay records from PubChem BioAssay.
Beta2AR agonist – beta2AR agonists driving receptor internalization, primary screen, cell-based, FAP fluorogen, flow cytometry | Beta-2 adrenergic receptor (Homo sapiens), P07550 | Am2.2-beta2AR cells | response, % (test concentration not listed) | 0.43% of 340,000 active | AID 504454, 2011;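 active means response above a set limit, near 3 SD of response in nonfluorescent compounds, cut at about 42% in these data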
GRK2 aptamer HTS – compounds blocking aptamer binding on GRK2 – biochemical, human GRK2, bead flow cytometry, HTS, primary screen; FAM-aptamer displacement from GRK2; inhibition of aptamer binding, % at 10 µM; 0.59% of 330,000 active; AID 488847, 2010;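 active means inhibition of aptamer binding above 40%, roughly 3 SD of noise, on plates passing a quality check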;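 further: median bead fluorescence of bound FAM aptamer so fluorescent compounds give negative values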
MEKK2 WT-MEK5 – modulators of MEK5 binding to wildtype MEKK2, primary screen, biochemical, multiplex bead flow cytometry, Alexa488-MEK5 | binding response (% of control), % at 10 µM | Mitogen-activated protein kinase kinase kinase 2 (Homo sapiens), Q9Y2U5 | Alexa488-MEK5 binding to MEKK2 WT; actives lie on both sides | 1.1% of 290,000 active; in the data active means binding response below about 67% or above about 130%
MEKK2 mut-MEK5 – MEK5 binding signal on mutant MEKK2 PB1, primary screen, biochemical, multiplex bead flow cytometry, Alexa488-MEK5; 0.35% of 290,000 active; Alexa488-MEK5 binding to MEKK2 mutant; percent response, % at 10 µM; in the data active means percent response above about 24%, passing the limit was not always enough
MEKK3 PB1 HTS – modulators of MEKK3-MEK5 PB1 binding, primary screen, biochemical, wildtype MEKK3, multiplex bead flow cytometry, Alexa488-MEK5; 1.4% of 290,000 active; AID 1529, 2009; bead-based flow cytometry, Alexa488-MEK5 binding to MEKK3; actives lie on both sides; 0 = blocked by unlabeled MEK5, 100 = vehicle; binding response (% of control), % at 10 µM; Mitogen-activated protein kinase kinase kinase 3 (Homo sapiens), Q99759;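 active means binding response more than 3 SD above or below the average of its plate-row segment, actives on both sides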;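 further: Alexa488 bead fluorescence after subtracting the streptavidin-only scavenger bead signal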
Target sequence (Q99759 whole entry, looked up): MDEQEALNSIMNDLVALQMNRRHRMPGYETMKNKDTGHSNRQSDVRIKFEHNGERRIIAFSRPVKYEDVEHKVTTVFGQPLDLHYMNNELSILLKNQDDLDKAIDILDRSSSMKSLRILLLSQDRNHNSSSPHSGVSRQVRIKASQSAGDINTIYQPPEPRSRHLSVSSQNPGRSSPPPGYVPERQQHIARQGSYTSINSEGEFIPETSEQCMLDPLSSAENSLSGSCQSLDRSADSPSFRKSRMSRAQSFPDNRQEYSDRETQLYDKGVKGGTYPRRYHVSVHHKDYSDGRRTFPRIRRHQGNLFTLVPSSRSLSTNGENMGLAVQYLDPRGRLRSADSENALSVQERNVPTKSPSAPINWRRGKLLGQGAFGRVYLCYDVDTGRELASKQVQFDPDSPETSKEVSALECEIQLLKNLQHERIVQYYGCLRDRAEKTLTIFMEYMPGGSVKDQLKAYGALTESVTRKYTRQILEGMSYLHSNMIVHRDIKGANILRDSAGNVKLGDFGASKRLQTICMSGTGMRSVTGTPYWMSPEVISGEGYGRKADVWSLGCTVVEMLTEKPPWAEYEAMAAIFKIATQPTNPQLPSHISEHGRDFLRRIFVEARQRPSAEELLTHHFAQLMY
GRK2 CP1 – GRK2 aptamer-displacing inhibitors, retest, confirmation, biochemical, cherry pick 1, bead flow cytometry | bead-bound GRK2, FAM-aptamer displacement | 4% of 2,000 active | shares compounds with GRK2 aptamer HTS | aptamer displacement, % at 10 µM | AID 504451, 2011;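 active means aptamer displacement above 40%, near three times the noise of non-fluorescent compounds, on plates passing quality checks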;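 further: negative values mostly reflect intrinsic compound fluorescence rather than true enhancement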
Aptamer quench – fluorescent aptamer quenching in GRK2 counter-screen dose response | 110 tested, under 10 active | Fluorescent RNA aptamer beads, flow cytometry; active compounds read high | shares compounds with GRK2 aptamer HTS | AID 504521 | fluorescence change (kMESF span), kMESF (no concentration beside the values);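 active means compounds whose bead fluorescence drops by more than 37 kMESF across the dose range, marking them as dye quenchers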
Aptamer quench SP – quenches fluorescent RNA aptamer, GRK2 hit artifact. shares compounds with GRK2 aptamer HTS. Carboxyfluorescein RNA aptamer on beads, flow cytometry quenching; active compounds read low. fluorescence response (% of DMSO), % at 10 µM. 2,000 tested, under 10 active. AID 504580;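 active means compounds that quench the bead-bound fluorescent RNA probe, cutting fluorescence to under half of the solvent control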;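 further: counterscreen run without GRK2 so only probe quenching by compound is measured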
GRK2 CP2 – GRK2 aptamer-displacing inhibitors, hit retest, confirmation, biochemical, cherry pick 2, bead flow cytometry; bead-bound GRK2, FAM-aptamer displacement; shares compounds with GRK2 aptamer HTS; 360 tested, under 10 active; AID 504782, 2011; inhibition of aptamer binding, % at 10 µM;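 active means inhibition of aptamer binding above 40%, about triple the noise seen with nonglowing compounds, on plates passing quality control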;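 further: negative values mostly come from compounds that fluoresce themselves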
FAM quench SP – counter-screen for GRK2 binding hits: quenchers of fluorescent RNA aptamer. carboxyfluorescein RNA aptamer beads, flow cytometry quenching; active compounds read low. AID 588494. fluorescence response vs DMSO, % at 10 µM. shares compounds with GRK2 aptamer HTS. 360 tested, under 10 active;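 active means response vs DMSO under 50%, meaning signal dropped by over half, treated as fluorescence quencher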;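 further: labelled aptamer on streptavidin beads without GRK2 as a quench counter-screen; 100% = bead fluorescence of DMSO wells and lower means quenching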
The depositor's hits bear a star; / = no result shown. Rows were chosen to be rich in hits. Some 2.9% of all compounds tested hit in one or more screens of this group.

SMILES | Beta2AR agonist | GRK2 aptamer HTS | MEKK2 WT-MEK5 | MEKK2 mut-MEK5 | MEKK3 PB1 HTS | GRK2 CP1 | Aptamer quench SP | others
COc1ccc(CN2CCC(Oc3cc(C(=O)NC4CC4)ccc3OC)CC2)c(O)c1 | -15.8 | 0.0 | 96.0 | 0.0 | 96.0 | / | /
COc1ccc(C(=O)N2CCN(CC(=O)N3CCOCC3)CC2)cc1 | -11.7 | 1.0 | 105.0 | 2.0 | 99.0 | / | /
COc1ccc(CNC(=O)CN2C(=O)NC(C)(c3ccc(Cl)cc3)C2=O)cc1 (configuration not stated) | -4.9 | 54.0* | 108.0 | 5.0 | 106.0 | -0.5 | 102.1
CCOC(=O)C1=C(N)OC2=C(C(=O)CC(C)(C)C2)C1c1ccc(C)s1 (configuration not stated) | 3.9 | 0.0 | 105.0 | 0.0 | 110.0 | / | /
CC(c1nnc(SCC(=O)Nc2cccnc2Cl)n1Cc1ccccc1)N(C)C (configuration not stated) | -3.0 | 99.0* | 102.0 | 1.0 | 105.0 | 2.8 | 91.1
COc1cc(C(=O)N2CCN(c3cccc(C(F)(F)F)c3)CC2)ccc1OCC(=O)N1CCOCC1 | -6.0 | / | / | / | / | / | /
O=S(=O)(Nc1nc2cc3c(cc2nc1Cl)OCCO3)c1ccccc1 | 2.8 | 48.0* | 93.0 | -6.0 | 96.0 | 1.3 | 100.4
Cc1c(CN(C)C)c2c(n1C)C(=O)c1ccc(Br)cc1-2 | -0.3 | 0.0 | 100.0 | 0.0 | 99.0 | / | /
CCNc1nc(OC)nc(N2CCC(Cc3ccccc3)CC2)n1 | -8.0 | 100.0* | 99.0 | 1.0 | 96.0 | / | / | GRK2 CP2=10.1;FAM quench SP=107.0
C=CCNc1c2c(nc3nnnn13)CCCC2 | -6.4 | 0.0 | 90.0 | -3.0 | 97.0 | / | /
Cc1ccc(C(=O)N[C@@H](C)CN2C3=NC[C@H](C(C)C)N3C[C@H]2Cc2ccc(O)cc2)cc1Br | 4.8 | 0.0 | 128.0 | 21.0 | 105.0 | / | /
Cc1nc2ccccc2n1-c1ccccc1 | 1.8 | 0.0 | 112.0 | 11.0 | 108.0 | / | /
O=C(COc1ccc(C2SCCS2)cc1)NNC(=O)C(Cl)Cl | 5.7 | 46.0* | 100.0 | 1.0 | 98.0 | 2.3 | 104.8
COc1ccc(SC[C@H](Cc2ccccc2)N2CC[C@@H](C)CCC2=O)cc1 | -2.6 | 3.0 | / | / | / | / | /
Cc1cccc2nc(CSc3nc4cc([N+](=O)[O-])ccc4s3)cn12 | -3.4 | 0.0 | 103.0 | 4.0 | 105.0 | / | /
Cc1ccc(-c2nc(CS(=O)(=O)CC(=O)N3CCCCCC3)c(C)o2)cc1 | 8.4 | 73.0* | 116.0 | 10.0 | 112.0 | -4.4 | 102.9
CCCCCC(=O)N1CC2(CC(c3cccc(NC(=O)COc4ccc(Cl)cc4)c3)=NO2)C[C@@H]1C(N)=O (some centres not stated) | 0.4 | 4.0 | 85.0 | -15.0 | 80.0 | / | / | GRK2 CP2=-20.7;FAM quench SP=101.0
CCCN(CC1CCCO1)C(=O)c1cc(COc2ccc(F)cc2F)on1 (configuration not stated) | -7.9 | 0.0 | 98.0 | 5.0 | 102.0 | / | /
COc1ccc(-c2sc(Nc3ccccc3)n[n+]2-c2ccc(F)cc2)cc1Br | -0.5 | 0.0 | 114.0 | 8.0 | 103.0 | / | /
COc1ccc(C(CCN(Cc2ccc(OC)c(OC)c2)C(C)=O)C(C)C)cc1 (configuration not stated) | 10.7 | 1.0 | 104.0 | 0.0 | 103.0 | / | /
Cc1ccc(OCC(O)CN2C(=O)NC(C)(C)C2=O)cc1C (configuration not stated) | 8.8 | 0.0 | 103.0 | 3.0 | 99.0 | / | /
CN(C(=O)CSC1=Nc2ccccc2C2=NC(c3ccccc3)C(=O)N12)C1CCCCC1 (configuration not stated) | -8.4 | 1.0 | 98.0 | 3.0 | 100.0 | / | /
O=C1c2ccccc2S(=O)(=O)c2cc(C(=O)N3CCC(N4CCCC4)CC3)ccc21 | -10.4 | 0.0 | 114.0 | 6.0 | 105.0 | / | /
CC12CCC(=O)N1c1c(sc3nc(N4CCOCC4)c4c(c13)CCCC4)C(=O)N2 (configuration not stated) | -0.6 | 45.0* | 100.0 | 0.0 | 97.0 | 22.3 | 79.6
O=C(COC(=O)C1CC1)Nc1ccc(Cl)cn1 | 8.6 | 53.0* | / | / | / | 3.7 | 96.1
SMILES | Beta2AR agonist | GRK2 aptamer HTS | MEKK2 WT-MEK5 | MEKK2 mut-MEK5 | MEKK3 PB1 HTS | GRK2 CP1 | Aptamer quench SP | others
NS(=O)(=O)c1ccc(N2N=C(c3ccccc3)CC2c2ccccc2Cl)cc1 (configuration not stated) | 8.0 | 0.0 | / | / | / | / | /
CC(C)Cc1ccc(C#N)c(SCC(N)=O)n1 | -3.2 | 75.0* | 106.0 | 7.0 | 110.0 | 2.5 | 90.7
CC[C@@H](C)C(NC(=O)OC(C)(C)C)c1cn([C@@H](Cc2ccc(O)cc2)C(=O)N2CCN(C(=O)OC(C)(C)C)CC2)nn1 (some centres not stated) | -0.5 | 2.0 | 101.0 | 1.0 | 102.0 | / | /
COc1ccccc1NC(=O)CCC(=O)OCc1ccc(Cl)cc1 | 1.9 | 97.0* | 99.0 | -1.0 | 94.0 | 2.0 | 111.5
COC(=O)CCC(=O)OC1(C)C(=O)C2=CN(Cc3ccco3)C(c3ccc(OC)cc3)=CC2=C(Br)C1=O (configuration not stated) | / | 0.0 | 86.0 | -4.0 | 85.0 | / | /
COc1cc2ccc3c(CCN(C)C)cc(OC)c(OC)c3c2cc1OC | -3.1 | 0.0 | 113.0 | 5.0 | 104.0 | / | /
